# Screen size: about 220,000 compounds; about 2,000 (0.91%) were called active. About 2% were inconclusive and are not listed. Cut-off read from the data, not from the text of the source: inconclusive = inhibition above about 80% without an active follow-up result; inactive = below that; test concentration not stated here. Not all results are given here. Potency and affinity values are given separately.
# Test: M. tuberculosis H37Rv growth inhibitors, H37Rv strain (AID 1626);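 note: bacteria incubated seven days before Alamar blue readout; 0% = bacteria only wells and 100% = bacteria with antibiotic wells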
# Conditions: active compounds read high, concentration not given here
row,SMILES,inhibition
1,Nc1nnc(CCCCCCCCCCc2nnc(N)s2)s1,-1.56% (inactive)
2,CC(C)(C)n1nc2c(c1NC(=O)COc1ccc(Cl)cc1)CS(=O)(=O)C2,1.01% (inactive)
3,CCN(C(=O)COC(=O)/C=C/c1ccc(S(=O)(=O)N2CCc3ccccc32)cc1)C1CCS(=O)(=O)C1 (stereo not drawn),-3.11% (inactive)
4,Cc1c(Cl)cccc1S(=O)(=O)N1CCC(C(=O)NNC(=O)C2CC2)CC1,0.53% (inactive)
5,CCOC(=O)c1c(C)[nH]c(C(C)=O)c1C,-0.35% (inactive)
6,COC(=O)c1ccc(C2C(C(C)=O)=C(O)C(=O)N2CCO)cc1 (stereo not drawn),-1.96% (inactive)
7,COc1cccc(NC(=O)N[C@@H](Cc2ccccc2)C(=O)O)c1,1.84% (inactive)
8,CN(C)c1ccnc(SCc2ccccc2Cl)c1C#N,11.8% (inactive)
9,COc1cccc(C2CC(C(F)(F)F)n3ncc(C(=O)NCc4ccco4)c3N2)c1 (stereo not drawn),3.27% (inactive)
10,Cc1ccc(C2CC(C(F)(F)F)n3ncc(C(N)=O)c3N2)cc1 (stereo not drawn),-4.41% (inactive)
11,Nc1nc(Cn2nnc(-c3ccccc3Cl)n2)nc(N2CCOCC2)n1,-0.22% (inactive)
12,COc1ccc(Cl)cc1C(=O)NNC(=O)CCNC(C)=O,-6.02% (inactive)
13,Cc1ccc(C(=O)/C=C2/NC(=O)CS2)cc1,-4.36% (inactive)
14,O=C1CS/C(=C/C(=O)c2ccccc2)N1,-2.65% (inactive)
15,COC(=O)CN1C(=S)N(c2ccc(OC)cc2)C(=O)/C1=C/c1cccs1,4.42% (inactive)
16,c1ccc(Cc2nnc(N3CCOCC3)c3ccccc23)cc1,-4.25% (inactive)
17,CN(C)S(=O)(=O)c1cc(C(=O)NCc2ccccc2)c(Cl)cc1Cl,-5.51% (inactive)
18,COc1ccc(CCN(C)C(=O)c2ccc(S(=O)(=O)NCc3ccco3)cc2)cc1OC,2.54% (inactive)
19,CC1=C2C3OC(=O)C(C)[C@@H]3CC[C@](C)(O)C2C2C3C4C5(C12)[C@H]1OC(=O)[C@@H](C)C1CC[C@]4(C)O[C@]5(C)[C@@H]3O (stereo partly drawn),17.2% (inactive)
20,Nc1ccc(-c2nc3ccc(N)cc3s2)cc1,-3.52% (inactive)
21,Cc1nc2cc3sc(C)nc3cc2s1,-1.33% (inactive)
22,CCc1ccccc1NC(=O)CSC1=C(C#N)C(c2ccc3c(c2)OCO3)C2=C(CCCC2=O)N1 (stereo not drawn),4.73% (inactive)
23,CCN(CC)CCNc1nc2cc(OC)c(OC)cc2c2nc(-c3ccccc3)nn12,75% (inactive)
24,CCN(CC)CCCNc1nc2cc(OC)c(OC)cc2c2nc(-c3cccnc3)nn12,7.65% (inactive)
25,CC(C)C(NS(=O)(=O)c1cccs1)C(=O)N(C)Cc1ccccc1 (stereo not drawn),-0.19% (inactive)

row,SMILES,inhibition
1,Cc1cc(NC(=O)CSc2nnc(C3CC3)n2N)c([N+](=O)[O-])cc1C,-1.15% (inactive)
2,CCCCCCCn1c2c(c(=N)c3ccccc31)CCC2,9.19% (inactive)
3,CCCCn1c2c(c(=N)c3c1CCC3)CCC2,-7.84% (inactive)
4,CCCCCCCn1c2c(c(=N)c3c1CCC3)CCCC2,13.8% (inactive)
5,CCCCCCCCCn1c2c(c(=N)c3c1CCC3)CCC2,56.5% (inactive)
6,CCCCCCn1c2c(c(=N)c3c1CCC3)CCC2,1.15% (inactive)
7,CCCCCn1c2c(c(=N)c3ccccc31)CCC2,7.75% (inactive)
8,COC(=O)Cc1c(O)ccn(C2CC2)c1=O,-1.41% (inactive)
9,CC(C)C(NS(=O)(=O)c1cccs1)C(=O)NCc1ccccc1Cl (stereo not drawn),-0.44% (inactive)
10,Cn1c(SCC(=O)N2CCCc3ccccc32)nnc1-c1cccs1,11.9% (inactive)
11,COc1cc(NC(=O)c2ccccc2)c(OC)cc1NC(=O)CN1CCCCC1,25.5% (inactive)
12,COc1cc(NC(=O)c2ccc(Cl)cc2)c(OC)cc1NC(=O)CN1CCOCC1,-0.92% (inactive)
13,Cc1cc(NC(=O)c2cc(-c3ccccc3)on2)no1,-3.83% (inactive)
14,CCOC(=O)CC(=O)CSc1nc(C)cc(-c2cccnc2)c1C#N,0.1% (inactive)
15,CN(C)CCCNc1nc2sc3c(c2c(=O)n1CCc1ccccc1)CCCCC3,76.4% (inactive)
16,O=c1c2c3c(sc2nc(NCCO)n1CCc1ccccc1)CCCCC3,5.74% (inactive)
17,CCn1c(=O)n(CCc2ccccc2)c(=O)c2c3c(sc21)CCCC3,0.77% (inactive)
18,CN(C)CCCn1c(=O)n(Cc2ccco2)c(=O)c2c3c(sc21)CCCCC3,-6.11% (inactive)
19,CC1=C(C(=O)Nc2ccccc2)C(c2ccccn2)n2nc(CCCO)nc2N1 (stereo not drawn),2.92% (inactive)
20,Cn1c(Sc2ccc(C(F)(F)F)cc2[N+](=O)[O-])nnc1-c1ccccc1,0.5% (inactive)
21,CCc1ccc(CNCc2cccs2)cc1,-12.3% (inactive)
22,CCc1nc(NCCc2ccccn2)c2nnn(Cc3ccccc3F)c2n1,7.39% (inactive)
23,CN1CCN(CCCNC(=O)c2ccc(/C=C3\Sc4ccccc4N(Cc4ccccc4F)C3=O)cc2)CC1,33.6% (inactive)
24,CCN1CCN(CCCNC(=O)c2ccc(/C=C3/Sc4ccccc4N(Cc4ccccc4F)C3=O)cc2)CC1,1.17% (inactive)
25,NC(N)=NS(=O)(=O)c1ccc(NC(=S)NC(=O)/C=C/c2cccs2)cc1,3.44% (inactive)

row,SMILES,inhibition
1,CCOC(=O)c1c(-c2ccncc2)csc1N,9.94% (inactive)
2,c1cc(-c2ccncc2)ccn1,2.83% (inactive)
3,O=C(NC(=S)Nc1ccccc1[N+](=O)[O-])c1ccccc1Cl,-1.52% (inactive)
4,O=C(Nc1ccccc1)OCCCc1ccccc1,5.86% (inactive)
5,COc1ccc(C2C=C(C34CC5CC(CC(C5)C3)C4)NC(=S)N2)cc1 (stereo not drawn),1.23% (inactive)
6,COC(=O)CSc1[nH]c(=O)cc(C)c1C#N,-7.37% (inactive)
7,COC(=O)CSc1nc2cc(C)ccc2cc1C#N,-2.11% (inactive)
8,COC(=O)c1sc2cnccc2c1N,-1.77% (inactive)
9,COC(=O)CSc1nc(C)cc(C)c1C#N,-8.05% (inactive)
10,COC(=O)c1sc2ccccc2c1N,2.95% (inactive)
11,COC(=O)CSc1nc(-c2cccs2)ccc1C#N,-2.21% (inactive)
12,COc1cc(SC)ccc1C(=O)OCC(=O)NC1CC1,2.29% (inactive)
13,CCOC(=O)CSc1snnc1C,-2.01% (inactive)
14,CN(c1ccccc1)S(=O)(=O)c1cccc(Cl)c1Cl,-4.92% (inactive)
15,c1ccc(-c2ccnc3nc(N4CCN(c5ccccc5)CC4)nn23)cc1,6.16% (inactive)
16,c1ccc(Oc2ccc(-c3ccnc4nc(N5CCN(c6ccccc6)CC5)nn34)cc2)cc1,20.8% (inactive)
17,CNC(=S)NNC(=O)c1sccc1OCc1ccc(Cl)cc1Cl,-2.33% (inactive)
18,COc1ccc(OC)c(-c2cc(C3CCN(c4ncccc4[N+](=O)[O-])CC3)[nH]n2)c1,-8.76% (inactive)
19,N#CC1CCN(c2ncccc2[N+](=O)[O-])CC1,-9.15% (inactive)
20,Cc1nnc(SCc2nc3ccccc3c(=O)n2-c2ccccc2Cl)n1N,2.11% (inactive)
21,Cc1cccc(C)c1NC(=O)c1c(C)nn(-c2ccccc2)c1Cl,-2.35% (inactive)
22,CCN(CC)C(=O)Oc1ccnc2cc(Cl)ccc12,2.84% (inactive)
23,O=C(O)CSc1ccnc2cc(Cl)ccc12,3.22% (inactive)
24,O=C(COc1ccccc1Cl)Nc1ccc2c(c1)OCCO2,5.61% (inactive)
25,COC(=O)c1ccccc1NC(=O)c1cc(C2CC2)on1,4.32% (inactive)

row,SMILES,inhibition
1,CCc1ccccc1NC(=O)c1cc(C2CC2)on1,8.45% (inactive)
2,COc1ccc(-c2csc(N3C(=O)C4C5c6ccccc6C(c6ccccc65)C4C3=O)n2)cc1 (stereo not drawn),49% (inactive)
3,CCc1c(C#N)c(SCCC(=O)Nc2ccc(F)cc2)nc2c1C(=O)CC(C)(C)C2,6.22% (inactive)
4,O=C(c1c(F)cccc1F)N1CCCC1,-1.31% (inactive)
5,O=C(NC1CC1)c1cc2c(F)cccc2s1,-6.42% (inactive)
6,COc1ccc(C(=O)OC(C(=O)c2ccc(C)cc2)c2ccccc2)cc1 (stereo not drawn),9.22% (inactive)
7,C/C(=N/NC(=O)c1cc(-c2ccc(Cl)s2)[nH]n1)c1ccco1,40.6% (inactive)
8,CC1(C)CC(=O)C=C(c2cccc3c2oc2ccccc23)C1,8.8% (inactive)
9,COC(=O)[C@@H]1C[C@H]1[C@@H](NS(=O)(=O)c1ccccc1)c1ccccc1,-5.22% (inactive)
10,C/C(=N\N=C(/N)SC1CC(=O)N(c2ccccc2)C1=O)c1cccs1 (stereo not drawn),3.4% (inactive)
11,C/C(=N\N=C(/N)SC1CC(=O)N(c2ccc(Cl)cc2)C1=O)c1cccs1 (stereo not drawn),64.5% (inactive)
12,O=C(O)/C=C/c1ccc2ccccc2n1,-1.78% (inactive)
13,COC(=O)CNC(=O)COC(=O)/C=C/c1ccc2ccccc2n1,61.8% (inactive)
14,CC(O)/C=C/c1ccc2ccccc2n1 (stereo not drawn),10.2% (inactive)
15,CN(C(=O)COC(=O)/C=C/c1ccc2ccccc2n1)C1CCS(=O)(=O)C1 (stereo not drawn),14.9% (inactive)
16,COc1cc(NC(=O)C2CC(=O)NC3=C2C(=O)CCC3)cc(OC)c1 (stereo not drawn),-7.6% (inactive)
17,CC(=O)O[C@]1(c2ccccc2)CCN(C)[C@H]2CCCC[C@@H]21,-5.42% (inactive)
18,Cc1ccc(Cn2nnc3c(=O)n(CC(=O)c4ccccc4)cnc32)cc1,4.84% (inactive)
19,CC(=O)N1C(=O)N(C)C2C1N(C)C(=O)N2C(C)=O (stereo not drawn),-8.79% (inactive)
20,C=CCOC(=O)C1=C(C)NC(=S)C(C#N)(CC=C)C1c1ccccc1Cl (stereo not drawn),-0.05% (inactive)
21,Cc1ccc(S(=O)(=O)/N=C(\N)Nc2nc(C)c3ccccc3n2)cc1,9.4% (inactive)
22,Cc1ccc2c(C)nc(N/C(N)=N/S(=O)(=O)c3ccc([N+](=O)[O-])cc3)nc2c1,13% (inactive)
23,CCCOc1ccc(N2C(=O)CC(SC(=N)N3N=C(c4ccccc4)CC3c3ccccc3)C2=O)cc1 (stereo not drawn),75.6% (inactive)

# Source: PubChem BioAssay AID1626 (SRMLSC, 2009)
